Molecular target: NADPH oxidase 4 (Homo sapiens) (UniProt Q9NPH5)
Assay: compounds shifting NOX4 Amplex Red fluorescence – cell-based, HEK293-NOX4, tetracycline-induced, NOX inhibitor project, primary screen (AID 1160)
Conditions: HEK293-NOX4, Amplex Red H2O2 fluorescence, 45 min; higher = more signal, called active from +8 up or from −8 down

NADPH oxidase 4 (Homo sapiens), sequence (Q9NPH5 whole entry, looked up): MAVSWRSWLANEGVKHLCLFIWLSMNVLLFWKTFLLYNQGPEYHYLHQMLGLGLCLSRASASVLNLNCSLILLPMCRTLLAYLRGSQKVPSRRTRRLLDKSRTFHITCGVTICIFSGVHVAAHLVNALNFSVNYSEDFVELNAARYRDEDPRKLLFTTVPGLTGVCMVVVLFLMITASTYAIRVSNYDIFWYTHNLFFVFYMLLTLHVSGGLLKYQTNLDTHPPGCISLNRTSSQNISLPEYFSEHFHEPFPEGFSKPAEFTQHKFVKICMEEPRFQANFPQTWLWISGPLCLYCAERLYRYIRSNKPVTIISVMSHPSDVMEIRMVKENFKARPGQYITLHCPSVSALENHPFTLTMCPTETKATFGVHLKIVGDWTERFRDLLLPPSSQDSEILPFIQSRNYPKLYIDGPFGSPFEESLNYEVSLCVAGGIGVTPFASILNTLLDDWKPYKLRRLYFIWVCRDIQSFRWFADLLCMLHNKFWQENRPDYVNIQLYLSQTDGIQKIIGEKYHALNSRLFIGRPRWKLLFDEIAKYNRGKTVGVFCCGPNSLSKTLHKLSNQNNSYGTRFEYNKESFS

z-score, inactive:
COCCCNC(=O)[C@@]1(Sc2ccc(C)cc2)CC(=O)N(Cc2ccccc2)[C@@H]1c1ccc(CO)cc1I -0.666
COC(=O)[C@H](C)NC(=O)CCC1CC(OC(=O)NCCc2ccc(F)cc2)CC2(CCCC(COC(=O)NCC(c3ccccc3)c3ccccc3)O2)O1 (stereo partly specified) 0.0541
COc1ccccc1CN1C(=O)c2ccccc2[C@@H](C(=O)NCC(F)(F)F)[C@@H]1c1ccc(CO)cc1 0.732
Cc1cc2c(c(=O)o1)[C@H](O)[C@H]1O[C@H]1C2=O -1.04
CCN(CC)c1ccc(N2CC=CC34O[C@@H]5/C=C\CCC(C)OC(=O)C5[C@H]3C(=O)N(CCCO)[C@@H]4C2=O)cc1 (stereo partly specified) -1.51
O=C1O[C@@H](c2ccccc2)[C@@H](c2ccccc2)N2[C@@H](c3ccccc3OCCO)[C@]3(C(=O)Nc4ccc(C#CCCO)cc43)[C@@H](C(=O)O)[C@H]12 -0.438
COc1ccc([Si](C)(C)[C@@H]2[C@@H](CC(=O)N3CCC[C@H]3CO)O[C@]3(C(=O)N(Cc4cccc(N5CCC5=O)c4)c4ccccc43)[C@H]2C)cc1 1.29
CC(C)(C)N1CC=CC23O[C@@H]4C=CCCOC(=O)C4[C@H]2C(=O)N(CCCCCO)[C@@H]3C1=O (stereo partly specified) 0.385
COc1cccc([C@@H]2Oc3ccc(Br)cc3C(=O)[C@H]2O)c1 -1.89
CO[C@H]1COC(=O)[C@@H]2CCCN2C(=O)CC=C[C@@H](C)[C@H](OC)COC(=O)CC=C[C@@H]1C 0.631
CC(CCN1CCc2nc(-c3ccccc3)c(-c3ccccc3)cc2C1)=NO[C@H](C)c1cn([C@@H]2COC[C@H]2O)nn1 0.289
COC(=O)[C@H]1COC(c2ccc(OCCCO)cc2)=N1 0.172
O=C1[C@H]2[C@H]3[C@H](O)[C@H](O)CC(=NOC[C@@H](O)COCc4ccco4)[C@H]3CC[C@H]2C(=O)N1Cc1ccc2c(c1)OCO2 0.718
CC[C@@H](c1ccccc1)n1c(=O)n2n(c1=O)[C@H]1[C@H](O)[C@@H]3O[C@@H]3C(=NOCC=C(C)CCC=C(C)C)[C@H]1CC2 -1.85
C[C@@H](c1ccccc1)N1C(=O)[C@H]2[C@H]3[C@H](O)[C@H](O)CC(=NOC[C@@H](O)COCc4ccco4)[C@@H]3CC[C@H]2C1=O -1.51
CO[C@H]1O[C@H](CO)[C@@H](OC(=O)Nc2ccc3c(c2)OCO3)[C@H](OC(=O)Nc2ccccc2-c2ccccc2)[C@@H]1OC(=O)Nc1ccccc1-c1ccccc1 -0.0563
NCCCCCNC(=O)[C@@H]1C[C@@H]2C(=O)N3CCC[C@H]3C(=O)N2[C@@H]1c1cccc(OCCO)c1 1.19
C[C@@H]1C=CCC(=O)OC[C@H](C)C(=O)N2CCC[C@H]2C(=O)OC1 0.445
CCCC=C(CCC)[C@@H](NC(=O)c1ccc(-c2ccccc2)cc1)c1ccc(C(=O)OC)cc1 1.13
CCOC(=O)[C@H](Cc1ccccc1)NC(=O)CCC1CC(OC(=O)NCc2ccc3c(c2)OCO3)CC2(CCCC(COC(=O)NCC3CCCCC3)O2)O1 (stereo partly specified) 0.737
COc1ccc(COC(=O)NN=C2C[C@@H](O)[C@@H](O)[C@@H]3[C@@H]4C(=O)N(c5ccc(F)cc5F)C(=O)[C@@H]4CC[C@@H]23)cc1 -1.98
CC(C)[C@@H](OCc1ccccc1)[C@H](C)C=NO[C@H](C)c1cn([C@H](CO)Cc2ccccc2)nn1 -0.147
COC(=O)[C@H](C)NC(=O)CCC1CC(OC(=O)NCc2cccc3ccccc23)CC2(CCCC(COC(=O)NCCc3ccc(Cl)cc3)O2)O1 (stereo partly specified) 1.18
COc1ccc(-c2nc3c(c4c2C[C@H](C)OC4)CN(CCC(C)C)CC3)cc1 0.239
O=C(NN=C1C[C@@H](O)[C@@H](O)[C@@H]2[C@@H]3C(=O)N(c4cccc(Oc5ccccc5)c4)C(=O)[C@@H]3CC[C@H]12)OCc1ccccc1 0.056
CCOC(=O)CCN1C(=O)[C@H]2[C@H]3[C@H](O)[C@H](O)CC(=NNC(=O)OCc4ccc(OC)cc4)[C@@H]3CC[C@H]2C1=O -0.169
CCN1C(=O)[C@H]2[C@H]3[C@H](O)C=CC(=O)[C@@H]3CC[C@H]2C1=O -0.0152
C=C(CCCC)C(=O)CC[C@@H](OC(C)=O)c1cccc(OCCO)c1 -1.3
O=C1C[C@]2(c3ccc([N+](=O)[O-])cc3)C(=O)N(CCN3CCOCC3)c3cc(CO)ccc3[C@H]2N1CC12CC3CC(CC(C3)C1)C2 -1.09
[N-]=[N+]=NCc1ccccc1[C@@H]1OC(c2ccc(OCCCO)cc2)=N[C@]1(Cc1ccccc1)C(=O)N1CCOCC1 -0.253
CC(C)N1CC=CC23O[C@@H]4C=CCCOC(=O)C4[C@H]2C(=O)N(CCCCCCO)[C@@H]3C1=O (stereo partly specified) -0.185
CCCNC(=O)[C@@H]1c2ccccc2C(=O)N(Cc2ccccc2Cl)[C@H]1c1ccc(CO)cc1 0.601
CCN1C(=O)[C@H]2[C@H]3[C@H](O)[C@H](O)CC(=NOCc4ccccc4)[C@H]3CC[C@H]2C1=O 0.32
C[C@H](c1ccccc1)N1C(=O)[C@H]2[C@H]3[C@H](O)[C@H](O)CC(=O)[C@@H]3CC[C@H]2C1=O -0.112
COC(=O)C1=C(C)[C@@H](O)[C@@H](C)[C@H](c2c(OC)c(OC)c(C)c(OC)c2OC)O1 -0.0181
CC(=O)OC[C@H]1O[C@H](CC=NOC[C@@H](C)[C@H](OCc2ccccc2)C(C)C)C=C[C@@H]1OC(C)=O -0.344
